Results published in PubChem BioAssay (EPA / NIEHS).
Several values for one entry are separate records, joined by “and”; a condition that tells them apart may be missing. Identical values can stand only once. Some structures have more than one record in an assay (separate samples or runs), and their calls can disagree. Activity calls are given as the source filed them. Rule for the calls: active = hit-call score of the fitted dose curve at least 0.9, where 1 is the maximum; inactive = score below 0.9.

Assays:
[1] = read-out: Urokinase-type plasminogen activator receptor (uPAR), PLAUR (gene 5329); experiment: BSK_4H_uPAR: BioMAP Diversity Plus: 4H Assay for Urokinase-type plasminogen activator receptor (uPAR) Biomarker Activity (AID 2283030); conditions: primary human endothelial cells (HUVEC); actives raise or lower the signal
Procedure, shortened: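 Human umbilical vein endothelial cells in the 4H system, 24 h after chemical dosing. Cell-surface uPAR measured by ELISA, fitted in both directions versus DMSO; cytotoxicity checked by SRB total protein in parallel cultures.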

[2] = read-out: Vascular endothelial growth factor receptor 2 (Homo sapiens) (UniProt P35968); experiment: BSK_4H_VEGFRII: BioMAP Diversity Plus: 4H Assay for Vascular endothelial growth factor receptor 2 (VEGFR2) Biomarker Activity (AID 2283031); conditions: primary human endothelial cells (HUVEC); actives raise or lower the signal;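 for AC50: cell-surface VEGFR2 protein level quantified by ELISA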
Procedure, shortened: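 Primary human umbilical vein endothelial cells (4H system), 24 h exposure; cell-surface VEGFR2 measured by ELISA. Bidirectional fitting versus DMSO; cytotoxicity checked in parallel by SRB total-protein staining.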

[3] = read-out: Human Leukocyte Antigen - DR isotype (HLADR), HLA-DRA (gene 3122); experiment: BSK_BE3C_HLADR: BioMAP Diversity Plus: BE3C Assay for Human Leukocyte Antigen - DR isotype (HLADR) Biomarker Activity (AID 2283032); conditions: primary human bronchial epithelial cells; actives raise or lower the signal
Procedure, shortened: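 Cell-surface HLA-DR ELISA readout at 24 h after dosing in the BE3C primary human lung bronchial epithelial system; gain or loss of signal against DMSO, with parallel sulforhodamine B staining of total protein for overt cytotoxicity.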

[4] = read-out: Vascular cell adhesion molecule 1 (VCAM1), VCAM1 (gene 7412); experiment: BSK_4H_VCAM1: BioMAP Diversity Plus: 4H Assay for Vascular cell adhesion molecule 1 (VCAM1) Biomarker Activity (AID 2283033); conditions: primary human endothelial cells (HUVEC); actives raise or lower the signal
Procedure, shortened: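 VCAM-1 ELISA read 24 h after chemical dosing of HUVEC in the BioMAP 4H system, with gain or loss of signal fitted relative to DMSO. Parallel SRB staining (560 nm) checked overt cytotoxicity.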

[5] = read-out: Interferon-gamma inducible Protein 10 (IP10), CXCL10 (gene 3627); experiment: BSK_BE3C_IP10: BioMAP Diversity Plus: BE3C Assay for Interferon-gamma inducible Protein 10 (IP10) Biomarker Activity (AID 2283034); conditions: primary human bronchial epithelial cells; actives raise or lower the signal
Procedure, shortened: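 IP-10 quantified by ELISA in human primary bronchial epithelial cell cultures at 24 hours post-dosing. Gain or loss of signal fitted relative to DMSO; parallel SRB staining assessed overt cytotoxicity.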

[6] = read-out: Monokine induced gamma interferon (MIG), CXCL9 (gene 4283); experiment: BSK_BE3C_MIG: BioMAP Diversity Plus: BE3C Assay for Monokine induced gamma interferon (MIG) Biomarker Activity (AID 2283035); conditions: primary human bronchial epithelial cells; actives raise or lower the signal
Procedure, shortened: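 ELISA quantified MIG after 24 h exposure of primary bronchial epithelial cultures, analysed in both directions relative to DMSO. Cytotoxicity tracked in parallel cultures by sulforhodamine B staining.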

[7] = read-out: Transforming growth factor beta 1 (TGFb1), TGFB1 (gene 7040); experiment: BSK_BE3C_TGFb1: BioMAP Diversity Plus: BE3C Assay for Transforming growth factor beta 1 (TGFb1) Biomarker Activity (AID 2283036); conditions: primary human bronchial epithelial cells; actives raise or lower the signal
Procedure, shortened: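 ELISA readout of TGF-b1 from human lung bronchial epithelial primary cells, taken 24 h post-treatment. Gain or loss of signal fitted relative to DMSO baseline, with parallel SRB staining for overt cytotoxicity.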

[8] = read-out: Plasminogen activator inhibitor-1 (PAI1), SERPINE1 (gene 5054); experiment: BSK_BE3C_PAI1: BioMAP Diversity Plus: BE3C Assay for Plasminogen activator inhibitor-1 (PAI1) Biomarker Activity (AID 2283037); conditions: primary human bronchial epithelial cells; actives raise or lower the signal
Procedure, shortened: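 PAI-1 was measured by ELISA in human primary bronchial epithelial cultures 24 h after chemical dosing, with cytotoxicity checked by SRB total-protein staining in parallel cultures. Activity was fitted in both directions relative to DMSO.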

[9] = read-out: urokinase plasminogen activator (uPA), PLAU (gene 5328); experiment: BSK_BE3C_uPA: BioMAP Diversity Plus: BE3C Assay for urokinase plasminogen activator (uPA) Biomarker Activity (AID 2283038); conditions: primary human bronchial epithelial cells; actives raise or lower the signal
Procedure, shortened: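 Primary human bronchial epithelial cells, uPA measured by ELISA 24 h after dosing. Bidirectional change relative to DMSO; cytotoxicity checked in parallel cultures by sulforhodamine B total-protein staining.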

[10] = read-out: Urokinase-type plasminogen activator receptor (uPAR), PLAUR (gene 5329); experiment: BSK_BE3C_uPAR: BioMAP Diversity Plus: BE3C Assay for Urokinase-type plasminogen activator receptor (uPAR) Biomarker Activity (AID 2283039); conditions: primary human bronchial epithelial cells; actives raise or lower the signal
Procedure, shortened: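 uPAR levels were measured by ELISA after 24 h compound treatment of primary human bronchial epithelial cells, fitted in both directions relative to DMSO. Parallel SRB staining served as the cytotoxicity read-out.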

[11] = read-out: Interleukin-6 (IL6), IL6 (gene 3569); experiment: BSK_CASM3C_IL6: BioMAP Diversity Plus: CASM3C Assay for Interleukin-6 (IL6) Biomarker Activity for (AID 2283040); conditions: primary human coronary artery smooth muscle cells; actives raise or lower the signal
[12] = read-out: Tissue plasminogen activator (tPA), PLAT (gene 5327); experiment: BSK_BE3C_tPA: BioMAP Diversity Plus: BE3C Assay for Tissue plasminogen activator (tPA) Biomarker Activity (AID 2283041); conditions: primary human bronchial epithelial cells; actives raise or lower the signal
Procedure, shortened: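 tPA measured by ELISA 24 h after dosing human primary bronchial epithelial cells (BE3C system). Changes in either direction were fitted against DMSO. Parallel cultures were stained with SRB to flag overt cytotoxicity.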

[13] = read-out: Interleukin-8 (IL8), CXCL8 (gene 3576); experiment: BSK_CASM3C_IL8: BioMAP Diversity Plus: CASM3C Assay for Interleukin-8 (IL8) Biomarker Activity (AID 2283042); conditions: primary human coronary artery smooth muscle cells; actives raise or lower the signal;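 note: IL-8 protein level quantified by ELISA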
[14] = read-out: Human Leukocyte Antigen - DR isotype (HLADR), HLA-DRA (gene 3122); experiment: BSK_CASM3C_HLADR: BioMAP Diversity Plus: CASM3C Assay for Human Leukocyte Antigen - DR isotype (HLADR) Biomarker Activity (AID 2283043); conditions: primary human coronary artery smooth muscle cells; actives raise or lower the signal;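 note: cell-surface HLA-DR protein level quantified by ELISA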
[15] = read-out: Macrophage colony-stimulating factor (MCSF), CSF1 (gene 1435); experiment: BSK_CASM3C_MCSF: BioMAP Diversity Plus: CASM3C Assay for Macrophage colony-stimulating factor (MCSF) Biomarker Activity (AID 2283044); conditions: primary human coronary artery smooth muscle cells; actives raise or lower the signal;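 note: M-CSF protein amount quantified by ELISA after 24 h exposure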
[16] = read-out: Low-density lipoprotein receptor (LDLR), LDLR (gene 3949); experiment: BSK_CASM3C_LDLR: BioMAP Diversity Plus: CASM3C Assay for Low-density lipoprotein receptor (LDLR) Biomarker Activity (AID 2283045); conditions: primary human coronary artery smooth muscle cells; actives raise or lower the signal;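 note: LDLR protein level on the cell surface quantified by ELISA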
[17] = read-out: Monocyte Chemoattractant Protein-1 (MCP1), CCL2 (gene 6347); experiment: BSK_CASM3C_MCP1: BioMAP Diversity Plus: CASM3C Assay for Monocyte Chemoattractant Protein-1 (MCP1) Biomarker Activity (AID 2283046); conditions: primary human coronary artery smooth muscle cells; actives raise or lower the signal;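 note: MCP-1 level quantified by ELISA 24 h after dosing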
[18] = BSK_CASM3C_Proliferation: Cell Proliferation Assessment in the BioMAP Diversity Plus: CASM3C Assay (AID 2283047); conditions: primary human coronary artery smooth muscle cells;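 note: sulforhodamine B total protein stain as relative cell number at 560 nm; sub-confluent cells exposed 48 h before staining; fitted both ways against DMSO so gain or loss of cell number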
[19] = read-out: Monokine induced gamma interferon (MIG), CXCL9 (gene 4283); experiment: BSK_CASM3C_MIG: BioMAP Diversity Plus: CASM3C Assay for Monokine induced gamma interferon (MIG) Biomarker Activity (AID 2283048); conditions: primary human coronary artery smooth muscle cells; actives raise or lower the signal;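 note: MIG protein level measured by ELISA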
[20] = read-out: serum amyloid A (SAA), SAA1 (gene 6288); experiment: BSK_CASM3C_SAA: BioMAP Diversity Plus: CASM3C Assay for serum amyloid A (SAA) Biomarker Activity (AID 2283049); conditions: primary human coronary artery smooth muscle cells; actives raise or lower the signal;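 note: SAA protein level quantified by ELISA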

Measured: AC50

Cc1ccn2nc(S(=O)(=O)Nc3c(F)cccc3F)nc2n1
inactive: all assays above

CCOP(=S)(Oc1cnc(C(C)(C)C)nc1)OC(C)C (configuration not stated)
active: [2] 31.9 µM | [4] 36.8 µM | [18] 32.2 µM
not listed: [3]
inactive: all other assays above

COc1cc(OC)nc(Sc2cccc(Cl)c2C(=O)O)n1
not listed: [5] | [6] | [9]
inactive: all other assays above

S=C1NCCN1
active: [10] 0.397 µM
not listed: [9]
inactive: all other assays above

O=C(O)c1cc(Oc2ccc(C(F)(F)F)cc2Cl)ccc1[N+](=O)[O-]
not listed: [9]
inactive: all other assays above

CSc1nc(NC(C)C)nc(NC(C)C)n1
not listed: [5] | [9]
inactive: all other assays above

CCOP(=S)(OCC)Oc1ccc2c(C)c(Cl)c(=O)oc2c1
active: [18] 20 µM
not listed: [3] | [8] | [9]
inactive: all other assays above

O=[N+]([O-])c1cc(C(F)(F)F)c(Cl)c([N+](=O)[O-])c1Nc1ncc(C(F)(F)F)cc1Cl
inactive: [2] | [11] | [16]
active: [1] 1.4 µM and 2.25 µM | [2] 1.2 µM | [3] 1.52 µM and 3.78 µM | [4] 1 µM and 2.33 µM | [5] 1.23 µM and 4.77 µM | [6] 4.03 µM and 7.17 µM | [7] 2.51 µM and 9.94 µM | [8] 7.78 µM and 8.98 µM | [10] 7.71 µM and 8.37 µM | [11] 3.6 µM | [12] 20 µM | [13] 4.49 µM and 10.8 µM | [14] 2.16 µM and 10 µM | [15] 1.72 µM and 6.05 µM | [17] 4.23 µM and 9.83 µM | [18] 2.28 µM and 1.22 µM | [19] 3.98 µM and 8.05 µM | [20] 3.5 µM and 6.78 µM

COP(=O)(OC)C(O)C(Cl)(Cl)Cl (configuration not stated)
active: [10] 5.49 µM | [18] 20 µM
not listed: [5] | [6]
inactive: all other assays above

CCCCSP(=O)(SCCCC)SCCCC
active: [3] 20 µM | [15] 29.4 µM | [18] 36.8 µM
not listed: [2] | [5] | [9]
inactive: all other assays above

CNC(=O)Oc1cccc2c1OC(C)(C)O2
active: [4] 20 µM
not listed: [3] | [5] | [9]
inactive: all other assays above

CCCCOC(=O)c1ccccc1C(=O)O
not listed: [3] | [6]
inactive: all other assays above

COP(=O)(OC)OC(Br)C(Cl)(Cl)Br (configuration not stated)
inactive: [12] | [14] | [16]
active: [1] 27.9 µM | [2] 31.1 µM | [4] 30.7 µM | [7] 33.1 µM | [8] 27.9 µM | [9] 32 µM | [10] 36.6 µM | [11] 31.2 µM | [13] 32.2 µM | [15] 27.7 µM | [17] 28.6 µM | [18] 11.2 µM | [19] 29.8 µM | [20] 29.9 µM
